The list is not random: actives were taken first. Their share in the collection is about 8.8%.
HT1080-NT tox: kills 2HG-producing HT-1080-NT fibrosarcoma cells | 360,000 tested, 1.6% active | HT-1080-NT fibrosarcoma viability, CellTiter-Glo ATP luminescence, 48 h | Potency, µM (doses to about 46.1 µM), usual class: cytotoxic;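 note: NT is the 2HG producing partner of a matched IDH1 knockdown line; nearly all actives have a fitted effect of over 55% in size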
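Read-out is CellTiter-Glo luminescence after 10 minutes at room temperature, following 48 hours' compound treatment of HT-1080-NT cells (750 cells/well, RPMI, 5% FBS, 37 degrees C).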
IL-1B inflam inh: blocks inflammasome-driven IL-1 beta release | AID 743279 | activity change, % at 57.5 µM | 360,000 tested, 4.7% active | THP-1 LPS/ATP IL-1B secretion, AlphaLISA, 16 h; hits give low values; in the data active = activity change below about -50%; inconclusive = mostly about -30% to -49%
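THP-1 cells pretreated 1 hr with compounds (up to 57.5 uM final), then stimulated with LPS (250 ng/mL final) plus ATP (1.25 mM final); secreted IL-1B measured by AlphaLISA after 16 hr, decreased signal indicating inhibition.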
KB-V1 MDR tox: KB-V1 MDR subline cytotoxicity; KB-V1 MDR cells viability, CellTiter-Glo, 72 h; Potency, µM (highest dose often 46.1 µM), most hits filed as cytotoxic; 400,000 tested, 3.4% active; AID 1347076; note: nearly all actives have a fitted effect of over 60% in size
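Readout: CellTiter-Glo luminescence, 10 min after addition. Cells: KB-V1 MDR subline, 72 h at 37 degrees C with compound. Analysis: corrected, normalized data fitted to concentration-effect curves.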
HT1080 IDH1KD tx: HT-1080 IDH1 knockdown cell toxicity (counter line) | HT-1080 IDH1 knockdown viability, ATP luminescence, 48 h | Potency, µM (top dose mostly 46.1 µM), usual class: cytotoxic | 360,000 tested, 2% active | AID 686971
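Using the IDH1-knockdown HT-1080 line run in the same batch and compound series as the NT line, viability after 48 h at 37 °C was determined by CellTiter-Glo luminescence and expressed as % activity.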
KB-3-1 cytotox: kills parental KB-3-1 adenocarcinoma cells | KB-3-1 viability, CellTiter-Glo ATP luminescence, 72 h | Potency, µM (doses to about 46.1 µM), usual class: cytotoxic | 400,000 tested, 1.4% active | AID 1347075; note: nearly all actives have a fitted effect of over 60% in size
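Luminescent ATP read-out (CellTiter-Glo) measures survival of drug-naive KB-3-1 cells after 72 h compound exposure at 37 °C. Titration series was screened from lowest to highest concentration, with DMSO vehicle plates as background controls.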
Each line names hits and unclear results; the compound was inactive in the other large screens; ! = a repeat was not active. Unless noted, calls come from the whole dose curve; as a rule, active = well fitted curve in the direction sought with a large enough effect; inconclusive = small, poorly fitted or top-dose-only effect, or another doubt; inactive = no such curve, though single readings can be large; an effect the other way counts as inactive or inconclusive.

Cc1cc(NC(=O)CCC(=O)N(CC2CCCO2)C(C(=O)NC2CCCC2)c2ccccc2C)no1 (stereo not drawn)	none
COc1ccc(CNC(=O)c2cn(Cc3ccccc3F)c(=O)s2)cc1	KB-V1 MDR tox inconclusive
Cc1ccc(S(=O)(=O)Nc2ccc3nc(C)oc3c2)cc1	KB-V1 MDR tox 2.9µM, KB-3-1 cytotox inconclusive
COC(=O)c1ccccc1NC(=O)c1ccc(Cn2cc(Cl)cn2)o1	HT1080-NT tox inconclusive, HT1080 IDH1KD tx 21µM
CCN1CCN(Cc2ccc(NC(=O)c3ccc(C)c(NC(=O)c4ccnnc4)c3)cc2C(F)(F)F)CC1	none
CCN(C(=O)c1ccco1)c1nc(CC(=O)Nc2ccc(Cl)cc2)cs1	KB-V1 MDR tox 16µM
Cc1ccc(NC(=O)c2ncn(-c3ccccc3)n2)cc1Cl	none (no result: HT1080-NT tox, IL-1B inflam inh, HT1080 IDH1KD tx)
O=C(CCl)Nc1nc(-c2ccco2)c(-c2ccco2)s1	none
O=C(Cc1cc(=O)[nH][nH]1)N/N=C/c1c(Cl)cccc1Cl	IL-1B inflam inh -100!, KB-V1 MDR tox inconclusive
OC(c1cc(-c2ccc(Cl)cc2)nc2ccccc12)C1CCCCN1 (stereo not drawn)	HT1080-NT tox inconclusive, IL-1B inflam inh -78
CCN(CCS(=O)(=O)c1ccc(Br)cc1)Cc1nc2ccccc2c(=O)[nH]1	IL-1B inflam inh -52
CCOC(=O)c1nnc(-c2ccccc2)o1	none
NC1=NC[C@@H](CC2CCCCC2)N1CCc1cc(C(F)(F)F)cc(C(F)(F)F)c1	IL-1B inflam inh -109, HT1080 IDH1KD tx inconclusive
O=C(Nc1ccccc1-c1ccccc1)C1CCCN(c2ncccn2)C1 (stereo not drawn)	KB-V1 MDR tox 20.6µM
O=C(CSc1ncc(-c2ccccc2)n1C1CCCC1)N1CCc2ccccc21	IL-1B inflam inh -61, KB-V1 MDR tox inconclusive, HT1080 IDH1KD tx inconclusive
O=C(O)c1ccc(CSc2nc3ccc(N4C(=O)C5C6C=CC(C6)C5C4=O)cc3s2)cc1 (stereo not drawn)	none
COc1ccccc1C(=O)Nc1ccc2c(c1)n(C)c(=O)n2C	IL-1B inflam inh inconclusive
CCc1nc2ccc(C(=O)Nc3cccc(NS(C)(=O)=O)c3)cn2c1N(C)C(=O)c1cccc(OC)c1	IL-1B inflam inh -78, KB-V1 MDR tox inconclusive
O=C(c1cccc(S(=O)(=O)N2CCc3ccccc32)c1)N1CCN(c2ccccc2)CC1	HT1080-NT tox 13µM, IL-1B inflam inh inconclusive, KB-V1 MDR tox inconclusive, HT1080 IDH1KD tx inconclusive, KB-3-1 cytotox inconclusive
Cc1ccc(NC(=O)C2CCCN(c3ncccn3)C2)cc1F (stereo not drawn)	KB-V1 MDR tox 16.4µM
CS(=O)(=O)N1CCc2cc(-c3csc(NC(=O)C(c4ccccc4)c4ccccc4)n3)ccc21	HT1080-NT tox inconclusive, KB-V1 MDR tox inconclusive
CCCCNC(=O)CSc1nc(Cc2ccccc2)nc2ccccc12	none
COc1cccc(/C=N/NC(=O)c2cc(-c3cccn3C)n[nH]2)c1O	HT1080 IDH1KD tx inconclusive, KB-3-1 cytotox inconclusive
CC(=O)c1ccc(OC(C)C)c(CSC(=N)N)c1	IL-1B inflam inh inconclusive, KB-3-1 cytotox inconclusive
CNc1ccccc1C(C)(C)c1cc(-c2cccc(Br)c2)no1	HT1080 IDH1KD tx inconclusive, KB-3-1 cytotox 23µM
Cc1ccc(CN(Cc2ccccn2)C(=O)Nc2ccc(C)c(C)c2)cc1	IL-1B inflam inh -58, HT1080 IDH1KD tx inconclusive
COc1ccc(Cl)cc1-c1cc(C(=O)Nc2ccc(C)c(NS(C)(=O)=O)c2)[nH]n1	HT1080-NT tox 20.6µM, IL-1B inflam inh inconclusive, HT1080 IDH1KD tx 23.1µM
O=C(CCn1nnc2ccccc21)Nc1nnc(Cc2ccccc2)s1	KB-V1 MDR tox 16.4µM
COC1=CC(=O)OC(c2ccc(C(F)(F)F)cc2)C1 (stereo not drawn)	IL-1B inflam inh inconclusive
O=C(CN1C(=O)NC2(CCc3ccccc32)C1=O)c1ccc(F)cc1 (stereo not drawn)	none
CC(=O)c1c(C)[nH]c(C(=O)OCC(=O)Nc2cccnc2Cl)c1C	KB-V1 MDR tox inconclusive, KB-3-1 cytotox inconclusive
O=C(c1ccco1)n1nc(-c2ccccc2)nc1NCc1ccccc1Cl	none (no result: HT1080-NT tox, IL-1B inflam inh, HT1080 IDH1KD tx)
CCCNC(=O)c1ccc2c(c1)sc1nc(-c3ccc(C)cc3)cn12	none (no result: HT1080-NT tox, IL-1B inflam inh, HT1080 IDH1KD tx)
C=C(C)CNC(=S)NNC(=O)c1ccco1	HT1080-NT tox 2µM, HT1080 IDH1KD tx inconclusive
CC(c1ccccc1)c1nnc(NC(=O)c2ccc3c(c2)OCO3)s1 (stereo not drawn)	KB-V1 MDR tox 15µM, HT1080 IDH1KD tx inconclusive, KB-3-1 cytotox inconclusive
COc1cc(C(=O)NCC2CCCO2)ccc1OCc1ccc(Cl)cc1 (stereo not drawn)	KB-V1 MDR tox inconclusive
COc1cc(OC)c(OC)cc1CCC(C)NCCC(c1ccccc1)c1ccccc1 (stereo not drawn)	HT1080-NT tox inconclusive, IL-1B inflam inh -65, HT1080 IDH1KD tx inconclusive
O=C(Nc1ccn(Cc2c(F)c(F)cc(F)c2F)n1)c1ccc(COc2ccccc2Cl)cc1	HT1080-NT tox inconclusive, HT1080 IDH1KD tx inconclusive
CC1CCCC(NC(=O)Cn2cc(Br)ccc2=O)C1C (stereo not drawn)	KB-V1 MDR tox inconclusive
CC(=O)N[C@@H](CC(=O)O)C(=O)O	IL-1B inflam inh -107, KB-3-1 cytotox inconclusive
Cc1ccc(C)c(NS(=O)(=O)c2cc3c(cc2C)n(C)c(=O)c(=O)n3C)c1	none (no result: HT1080-NT tox, IL-1B inflam inh, HT1080 IDH1KD tx)
CCN(CC)C(=O)c1ccc2nc3ccccc3nc2c1	KB-V1 MDR tox 16.4µM, KB-3-1 cytotox 5.8µM
Cc1ccc2[nH]cc(CCNC(=O)c3ccc4c(c3)OCO4)c2c1	IL-1B inflam inh -53
N#Cc1nc(-c2ccc(OCc3ccccc3)cc2)oc1NCCCn1ccnc1	IL-1B inflam inh inconclusive, KB-V1 MDR tox 23.1µM, KB-3-1 cytotox inconclusive
COc1cc(/C=C(\NC(C)=O)C(=O)N2CCCCC2)ccc1OC(C)=O	KB-V1 MDR tox inconclusive
O=C(CC12CC3CC(CC(C3)C1)C2)N1CCCOC1	none
CCN(CC)C(=O)c1cccc(-c2csc(C(O)c3cccc(Cl)c3)n2)c1 (stereo not drawn)	HT1080-NT tox inconclusive, KB-V1 MDR tox inconclusive, HT1080 IDH1KD tx inconclusive
CCN(CC)C(=O)Cn1cnc2sc(C(=O)NCCCN3CCOCC3)c(C)c2c1=O	KB-3-1 cytotox inconclusive

Assay outcomes (PubChem BioAssay)
